About 7,700 (2.3%) of roughly 330,000 compounds were called active. Roughly 26% stayed inconclusive and do not appear here. Shown is part of a subset that was picked to be rich in actives. Unmarked numbers belong to inactive results. Calls come from the whole dose curve; as a rule, active = well fitted inhibition curve with a large enough effect; inconclusive = small, poorly fitted or top-dose-only effect, or effect the other way; inactive = flat fitted curve, though single readings scatter.
% is set by controls: 0 for no effect and ±100 for the full control effect; potency is the fitted concentration of half-maximal effect.

The nature of the test: qHTS screen for small molecules that inhibit ELG1-dependent DNA repair in human embryonic kidney (HEK293T) cells expressing luciferase-tagged ELG1. Note: nearly all actives have a fitted effect of over 55% in size. To be noted: HEK293T ELG1-luciferase reporter, luminescence, 16 h, DNA damage induced by 5-fluorouridine; series mostly up to 46.1 µM; activity change, negative = inhibition: at the top concentration. The method, boiled down:
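Cells (2,000 per well) received 5-fluorouridine plus test compound or DMSO and were incubated 16 hr at 37 °C, 5% CO2. Luciferase activity was read by luminescence 30 min after ONE-Glo addition; signal suppression marked inhibition of damage-induced ELG1 function.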
For orientation: In qHTS, concentration-response curves come from the screen itself.
As for `Cn1c(SCC(=O)Nc2nccs2)nnc1-c1cccnc1`, the “activity change, negative = inhibition” value was 0.876%.

Regarding `CCC(=O)Nc1ccc(C(=O)CSc2nnc(CNc3ccc(Cl)cc3)o2)cc1OC`, the Potency is 11.6 µM (active).

For `COc1ccc(C(CNC(=O)c2ccc(S(=O)(=O)Nc3ccccc3C)cc2)N2CCOCC2)cc1` (stereo unspecified), the “activity change, negative = inhibition” value was -13.2%.

For `COc1ccc(CN(C(=O)CSc2nnc(-c3ccc(OC)c(OC)c3)o2)c2ccc(F)cc2)cc1`, the Potency was 16.4 µM (active).

As to `Cc1noc(C)c1C(=O)OCC(=O)/C=C1\N(C)c2ccccc2C1(C)C`, the “activity change, negative = inhibition” value was 10.3%.

On to `CN1C(=O)[C@H]2[C@@H](/C=C/c3ccccc3)N3C(=O)CN(Cc4ccc(-c5ccccc5)cc4)C(=O)[C@@]3(C)[C@H]2C1=O`, for which the “activity change, negative = inhibition” value is -1.92%.

On to `O=C(CCc1nnc2ccc(NCc3ccco3)nn12)Nc1cc(F)ccc1F`, for which the “activity change, negative = inhibition” value was 7.8%.

On to `CCN(CC(=O)NCCc1ccccc1)S(=O)(=O)c1ccc(C)cc1`, for which the “activity change, negative = inhibition” value is -15.1%.

`COc1ccc(-c2nc(CS(=O)(=O)CC(=O)NCc3cccc(Br)c3)c(C)o2)cc1`: the “activity change, negative = inhibition” value is -4.23%.

Consider `O=C(CN1C(=O)NC2(CCCCCC2)C1=O)Nc1ccc([N+](=O)[O-])cc1`, for which the “activity change, negative = inhibition” value was 15.8%.

For the compound `COc1ccc(C(=O)NC2CCN(C(=S)NCCc3ccccc3)CC2)cc1`, the “activity change, negative = inhibition” value is -4.86%.

Consider `O=C(CN1C(=O)c2ccccc2S1(=O)=O)N1CCc2ccccc21`, for which the Potency was 20.6 µM (active).

Regarding `CCN(C(=O)COC(=O)/C=C/c1nc2ccccc2s1)C1CCS(=O)(=O)C1` (stereo unspecified), the Potency is 9.2 µM (active).

In the case of `Cc1ccc2c(CN3CCN(S(=O)(=O)c4ccccc4C(F)(F)F)CC3)cc(=O)oc2c1`, the Potency was 17.8 µM (active).

Consider `Cc1cccc(C(=O)NCCCN2CCCC2=O)c1`, for which the “activity change, negative = inhibition” value was 0%.

Regarding `COCCn1c(SCC(=O)Nc2cc(Cl)ccc2OC)nc2c(c1=O)SC(C)C2` (stereo unspecified), the Potency is 25.9 µM (active).

As to `CCOC(=O)C1=C(C)N(C[C@@H]2CC[C@@H](Cc3ccc(-c4ccccc4)cc3)O2)C(=O)NC1c1ccc([N+](=O)[O-])cc1` (stereo partly specified), the “activity change, negative = inhibition” value is -6.54%.

Turning to `CCOc1ccc(C(=O)Nc2ccc(S(=O)(=O)NCC3CCCO3)cc2)cc1OCC` (stereo unspecified), the “activity change, negative = inhibition” value is -11.3%.

Turning to `CC(=O)c1c(C)[nH]c(C(=O)COC(=O)CCOc2ccc(C)cc2)c1C`, the “activity change, negative = inhibition” value was 12.8%.

For the compound `COc1cc(C(=O)NCc2ccncc2)cc(Br)c1OCc1ccccc1`, the Potency is 14.6 µM (active).

As to `Cn1c(=O)c2c(nc(NCc3ccccc3)n2CC(N)=O)n(C)c1=O`, the “activity change, negative = inhibition” value was -6.05%.

Consider `Cc1ccc(-c2nn(-c3ccccc3)cc2C(=O)NCCCN2CCCC2=O)cc1`, for which the “activity change, negative = inhibition” value was -12.5%.

Regarding `COc1ccc(C(C(=O)NC2CCCC2)N(CCCO)C(=O)Cn2nnc(-c3ccc(C)o3)n2)cc1` (stereo unspecified), the “activity change, negative = inhibition” value is 9.12%.

As to `Cc1cccc(NC(=O)N(Cc2cc3cc(C)cc(C)c3[nH]c2=O)CC2COCCO2)c1` (stereo unspecified), the Potency is 11.6 µM (active).

In the case of `CC(C)c1ccc(S(=O)(=O)N2CCN(C(C)C(=O)NC3CCCC3)CC2)cc1` (stereo unspecified), the “activity change, negative = inhibition” value was 0.179%.

With `Brc1ccc2c(c1)[C@H]1OCC[C@H]1[C@@H](c1cccs1)N2`, the Potency was 20.6 µM (active).

For `Cc1ccc(C)c(Cn2nnc3c(=O)[nH]c(C(=O)Nc4ccc(F)cc4)nc32)c1`, the “activity change, negative = inhibition” value is -19.3%.

Regarding `COc1ccc(C)cc1Nc1nc(-c2c(C)[nH]c3ccccc23)cs1`, the “activity change, negative = inhibition” value is -10.1%.

On to `Cc1cc(N/N=C/c2ccccc2F)c2ccccc2n1`, for which the “activity change, negative = inhibition” value was 4.96%.

`Cn1cc(/C=C/c2nc3ccccc3c(=O)n2-c2cccc([N+](=O)[O-])c2)c2ccccc21`: the “activity change, negative = inhibition” value is 5.73%.

In the case of `O=c1ccc2cc(S(=O)(=O)Nc3ccccc3F)ccc2o1`, the “activity change, negative = inhibition” value is 3.06%.

Consider `Cn1ccsc1=NC(=O)c1cc(S(=O)(=O)N2CCOCC2)ccc1Cl`, for which the “activity change, negative = inhibition” value is 10.7%.

Take `Cc1ccc(Cn2cc(C(=O)NN)c(=O)c3ccc(F)cc32)cc1`: the “activity change, negative = inhibition” value is -19.1%.

`N#CC(Cc1cc2ccccc2n1S(=O)(=O)c1ccccc1)OCc1ccccc1` (stereo unspecified): the “activity change, negative = inhibition” value is -3.89%.

For the compound `Cn1nnnc1SCC(=O)Nc1cccc(S(=O)(=O)N2CCCCC2)c1`, the “activity change, negative = inhibition” value is -0.942%.

With `Cn1cccc1/C=N/NC(=O)CNc1cccc2ccccc12`, the Potency is 13 µM (active).

Take `O=C(CNC(=O)c1ccccc1Br)NCCSc1ccc(Br)cc1`: the “activity change, negative = inhibition” value is -19.1%.

For `Cc1ccccc1NC(=O)NC1(C(=O)N2CCCC2)CCCCC1`, the “activity change, negative = inhibition” value is -5.66%.

Turning to `COc1ccc(Cl)cc1NC(=O)COC(=O)c1ccc(Br)o1`, the “activity change, negative = inhibition” value is 22.8%.

Consider `Cc1ccc(Nc2ccc(C(N)=O)cc2[N+](=O)[O-])cc1`, for which the “activity change, negative = inhibition” value was -8.38%.

As to `COC(=O)c1c(NC(=O)COC(=O)[C@@H](NS(=O)(=O)c2ccccc2)C(C)C)sc2c1CCC2`, the Potency was 25.9 µM (active).

In the case of `CCCCn1c(SCC(=O)NCCc2ccc(OC)c(OC)c2)nc2c1c(=O)n(C)c(=O)n2C`, the “activity change, negative = inhibition” value is 1.48%.

As to `CC(C)CN(C(=O)COC(=O)c1ccc(Cl)c(N)c1)c1c(N)n(Cc2ccccc2)c(=O)[nH]c1=O`, the “activity change, negative = inhibition” value was -14.9%.

Turning to `CC(/C=C/c1ccco1)=N/NC(=O)C1COc2ccccc2O1` (stereo unspecified), the “activity change, negative = inhibition” value was -4.86%.

For `CC1(C)C[C@H]2C3=CCC4[C@@]5(C)CC[C@H](O)[C@](C)(CO)C5CC[C@@]4(C)[C@]3(C)C[C@@H](O)[C@@]2(CO)[C@@H](O)[C@@H]1O` (stereo partly specified), the “activity change, negative = inhibition” value was -2.62%.

With `CCN(CC)CCN1C(=O)C2C(C(=O)Nc3ccc(Br)cc3)C3C=CC2(O3)C1C(=O)NC1CCCCC1` (stereo unspecified), the “activity change, negative = inhibition” value is 24.9%.

Consider `Cc1ccc(S(=O)(=O)N2CCN(C(=O)COC(=O)CNC(=O)c3ccc(C(C)(C)C)cc3)CC2)c(C)c1`, for which the “activity change, negative = inhibition” value is 0%.

Consider `Cc1ccc2[nH]c(=O)c(CN(CCCN(C)C)C(=O)Nc3cccc(Cl)c3)cc2c1`, for which the “activity change, negative = inhibition” value was 0%.

As to `COCCn1cnnc1SCC(=O)Nc1cccc(S(=O)(=O)N2CCCCC2)c1`, the “activity change, negative = inhibition” value is 4.22%.

For the compound `COc1cccc(CNc2ncc(-c3ccccc3)n2C)c1`, the “activity change, negative = inhibition” value is -18.4%.

Regarding `Cc1ccc(S(=O)(=O)N(Cc2ccccc2)c2ccccn2)cc1[N+](=O)[O-]`, the “activity change, negative = inhibition” value was 3.26%.

Turning to `COc1ccc(NC(=O)CN2C(=O)C(c3ccccc3)=NC23CCCCCC3)cc1OC`, the Potency is 23.1 µM (active).

For `CC1=C(C(N)=O)C(c2ccc(Br)cc2)n2ncnc2N1` (stereo unspecified), the “activity change, negative = inhibition” value is 0%.

As to `COc1cc(C2CC(=O)Oc3cc(OC)c(OC)c(OC)c32)cc(OC)c1OC` (stereo unspecified), the “activity change, negative = inhibition” value was 17.8%.

Consider `CCN(CC(=O)Nc1ccccc1C(=O)NC1CC1)Cc1cccs1`, for which the “activity change, negative = inhibition” value is 27.6%.

`C=CCC[C@H](Cc1ccc(F)cc1)C(=O)OC[C@@H](NC(=O)[C@@H](CC=C)CC(=O)N[C@H](CO)Cc1ccccc1)C(C)(C)C`: the “activity change, negative = inhibition” value was 0%.

For `Cc1nn(CC(=O)Nc2nc3ccccc3s2)c(C)c1[N+](=O)[O-]`, the “activity change, negative = inhibition” value is 19.8%.

Turning to `O=S(=O)(c1cccs1)N1CCN(Cc2ccccc2)CC1`, the “activity change, negative = inhibition” value is -2.29%.

For `COc1cc(-c2n[nH]c(=S)n2Cc2ccccc2)cc(OC)c1OC`, the “activity change, negative = inhibition” value is -2.15%.

Regarding `COc1ccc(C(=O)CSc2nnc(-c3ccco3)o2)cc1`, the “activity change, negative = inhibition” value is 4.26%.

With `COc1ccc(C(C)(C)C)cc1NC(=O)CCN1C(=O)C2CCCCC2C1=O` (stereo unspecified), the “activity change, negative = inhibition” value is 4.35%.

Source of the values: PubChem BioAssay AID504467 (National Center for Advancing Translational Sciences (NCATS), 2011).
